Activity calls are given as the source filed them. Rule for the calls: active = hit-call score of the fitted dose curve at least 0.9, where 1 is the maximum; inactive = score below 0.9.

As a reminder, the AC50 is the concentration giving half of the maximal activity seen.

Assay [1] in a line: ATG_GLI_CIS: Attagene CIS-FACTORIAL HepG2 Assay for human Zinc Finger Protein GLI1 (AID 2282945). To be noted: HepG2, Attagene cis-factorial reporter mRNA, GLI element; actives raise or lower the signal. In a few lines:
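Bidirectional curve fits relative to DMSO, using reporter mRNA levels from RT-PCR plus capillary electrophoresis. Cells were HepG2 transiently carrying cis-regulated reporter constructs, harvested 24 h after dosing.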

Assay [2] in a line: ATG_GRE_CIS: Attagene CIS-FACTORIAL HepG2 Assay for human Glucocorticoid Response Elements (GRE) (AID 2282947). To be noted: HepG2 GRE cis-reporter, Attagene multiplex mRNA; actives raise or lower the signal. The essentials:
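Multiplexed cis-reporter mRNA induction, HepG2, 24 h post-dose. RT-PCR, FAM-labelled, HpaI-digested amplicons by CE. Bidirectional fit vs DMSO.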

A short description of assay [3]: ATG_ISRE_CIS: Attagene CIS-FACTORIAL HepG2 Assay for human Interferon Regulatory Factor 1 (IRF1) binding to an Interferon-Stimulated Response Element (ISRE) (AID 2282948). Particulars: HepG2 ISRE cis-reporter (Attagene), mRNA transcription readout; actives raise or lower the signal. In a few lines:
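Signal reflects induction or loss of ISRE-linked reporter mRNA in transiently transfected HepG2 cells after a 24 h treatment, detected by fluorescent RT-PCR fragments on capillary electrophoresis and normalised to DMSO.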

Assay [4] in a line: ATG_M_32_CIS: Attagene CIS-FACTORIAL HepG2 Assay for M32 Transcription Factor (Internal Marker) (AID 2282949).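 Note: background control marker of the multiplexed CIS panel rather than a real target.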 Particulars: HepG2 Attagene cis-factorial M32 reporter, mRNA; actives raise or lower the signal. The essentials: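 Transient MRTU transfection of HepG2; 24 h compound treatment; TriZol RNA, oligo(dT) RT, reporter PCR, 6-FAM primer extension, HpaI cut, CE. Gain/loss of signal vs DMSO.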

The nature of assay [5]: ATG_M_06_CIS: Attagene CIS-FACTORIAL HepG2 Assay for M06 Transcription Factor (Internal Marker) (AID 2282950). Particulars: HepG2 Attagene CIS-FACTORIAL M06 internal marker reporter; actives raise or lower the signal. In a few lines:
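Cells (HepG2, transiently carrying cis-driven reporter units) receive chemical for 24 h before RNA isolation. Reporter cDNA is PCR-amplified, FAM-labelled by primer extension, HpaI-digested and sized on a capillary analyser.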

Assay [6] concerns the target Hypoxia-inducible factor 1-alpha (Homo sapiens) (UniProt Q16665). Nature of the assay: ATG_HIF1a_CIS: Attagene CIS-FACTORIAL HepG2 Assay for human Hypoxia Inducible Factor 1 (HIF1A) (AID 2282951). Particulars: HepG2 Attagene cis-factorial HIF1a reporter transcription; actives raise or lower the signal. The essentials: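 HepG2 cells transiently transfected with multiplexed cis-promoter reporter units; reporter mRNA read 24 h after dosing by RT-PCR, 6-FAM primer-extension labelling, HpaI digestion and capillary electrophoresis. Bidirectional fit versus DMSO baseline.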

Assay [7] addresses Hepatocyte nuclear factor 6 (Homo sapiens) (UniProt Q9UBC0). Description: ATG_HNF6_CIS: Attagene CIS-FACTORIAL HepG2 Assay for human Hepatocyte Nuclear Factor 6 (HNF6) (AID 2282952). Particulars: HepG2 Attagene cis-factorial HNF6 reporter transcription; actives raise or lower the signal. In a few lines: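 Readout: fluorescent reporter-transcript fragments resolved by capillary electrophoresis after RT-PCR, reflecting endogenous factor activity in transfected HepG2. Exposure 24 h. Gain or loss of signal fitted bidirectionally against DMSO.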

Assay [8] deals with Heat shock factor protein 1 (Homo sapiens) (UniProt Q00613). Nature of the assay: ATG_HSE_CIS: Attagene CIS-FACTORIAL HepG2 Assay for human Heat Shock Transcription Factor 1 (HSE) (AID 2282953). To be noted: HepG2 HSE cis-reporter, Attagene RNA transcription; actives raise or lower the signal. The essentials: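 Liver-derived HepG2 cells carry transiently introduced multiple reporter units governed by cis promoters. Reporter RNA measured 24 h post-dose through reverse transcription, PCR amplification, fluorescent labelling and capillary electrophoresis, normalised to DMSO.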
Chain of Heat shock factor protein 1 (Homo sapiens) (Q00613 whole entry, looked up): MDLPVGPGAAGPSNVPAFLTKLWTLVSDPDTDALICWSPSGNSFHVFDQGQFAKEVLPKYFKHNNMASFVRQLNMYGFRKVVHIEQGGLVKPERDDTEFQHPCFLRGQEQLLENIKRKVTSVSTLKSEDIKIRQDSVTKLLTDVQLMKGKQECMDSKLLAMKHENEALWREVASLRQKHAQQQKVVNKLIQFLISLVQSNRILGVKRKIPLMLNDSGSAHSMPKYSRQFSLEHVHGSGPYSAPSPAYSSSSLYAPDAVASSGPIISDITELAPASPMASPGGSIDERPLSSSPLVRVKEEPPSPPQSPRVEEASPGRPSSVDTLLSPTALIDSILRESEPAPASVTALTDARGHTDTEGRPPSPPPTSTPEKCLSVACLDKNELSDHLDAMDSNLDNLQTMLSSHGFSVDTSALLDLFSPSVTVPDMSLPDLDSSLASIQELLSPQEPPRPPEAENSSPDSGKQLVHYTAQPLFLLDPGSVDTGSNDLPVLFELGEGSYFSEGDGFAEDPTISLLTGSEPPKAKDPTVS

The nature of assay [9]: ATG_MRE_CIS: Attagene CIS-FACTORIAL HepG2 Assay for human Metal Responsive Element (MRE) (AID 2282954). To be noted: HepG2 MRE cis-reporter transcription, Attagene multiplex; actives raise or lower the signal. The essentials: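 Multiplexed cis-reporter assay in human HepG2 liver cells, 24 h incubation with test chemical. Reporter transcripts measured by RT-PCR and capillary electrophoresis; values from bidirectional curve fitting versus DMSO.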

Assay [10] deals with Paired box protein Pax-6 (Homo sapiens) (UniProt P26367). Description: ATG_Pax6_CIS: Attagene CIS-FACTORIAL HepG2 Assay for human Paired Box 6 (PAX6) (AID 2282956). Particulars: HepG2 CIS-FACTORIAL PAX6 reporter transcription, RNA readout; actives raise or lower the signal. The essentials:
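Values derive from bidirectional curve fitting of reporter mRNA signal relative to DMSO. HepG2 cells bearing transfected cis-regulated MRTUs were exposed for 24 h; transcripts were read by RT-PCR and capillary electrophoresis.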

Assay [11] can be described thus: ATG_PXRE_CIS: Attagene CIS-FACTORIAL HepG2 Assay for human Pregnane X Receptor Element (PXRE) (AID 2282957). Particulars: HepG2 Attagene CIS-FACTORIAL PXRE reporter, mRNA; actives raise or lower the signal. The essentials:
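Read-out: fluorescence of reporter-specific RT-PCR products resolved by capillary electrophoresis, fitted bidirectionally relative to DMSO. Human HepG2 liver cells carried transfected cis-promoter reporter units and were exposed to chemicals for 24 h.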

The nature of assay [12]: ATG_PPRE_CIS: Attagene CIS-FACTORIAL HepG2 Assay for human Peroxisome Proliferator-activated Response Element (PPRE) (AID 2282958). Particulars: HepG2 PPRE cis-element reporter, Attagene transcription factor profiling; actives raise or lower the signal. The essentials: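 HepG2 cells transiently transfected with multiplexed cis-element reporter units measure endogenous transcription factor activity. After 24 h compound exposure, reporter mRNA is quantified by RT-PCR, 6-FAM labeling, HpaI digestion and capillary electrophoresis; bidirectional fits are made against DMSO baseline.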

A short description of assay [13]: ATG_RORE_CIS: Attagene CIS-FACTORIAL HepG2 Assay for human RAR-related Orphan Receptor Element (RORE) (AID 2282959). Particulars: HepG2 Attagene cis-factorial RORE reporter, mRNA; actives raise or lower the signal. In a few lines: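 HepG2 cells transiently transfected with multiple cis-element reporter transcription units, exposed to chemical for 24 h. Reporter mRNA quantified by RT-PCR, 6-FAM primer-extension labeling, HpaI digestion and capillary electrophoresis; bidirectional fit versus DMSO baseline.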

Assay [14] in a line: ATG_Sox_CIS: Attagene CIS-FACTORIAL HepG2 Assay for human SRY-box transcription factor (SOX) (AID 2282960). To be noted: HepG2 Attagene cis-factorial SOX reporter, mRNA; actives raise or lower the signal. The essentials: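 HepG2 cells transiently transfected with cis-element-driven multiple reporter transcription units, dosed 24 h; reporter mRNA measured by RT-PCR, FAM labelling, HpaI digestion and capillary electrophoresis. Bidirectional fit versus DMSO baseline.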

Assay [15] addresses Transcription factor Sp1 (Homo sapiens) (UniProt P08047). Nature of the assay: ATG_Sp1_CIS: Attagene CIS-FACTORIAL HepG2 Assay for human Specificity Protein 1 (Sp1) (AID 2282961). To be noted: HepG2 Sp1 cis-reporter transcription, actives raise or lower the signal. The essentials:
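HepG2 cells transiently transfected with multiple reporter transcription units driven by cis-regulatory elements; Sp1-responsive reporter mRNA measured 24 h after dosing by RT-PCR and capillary electrophoresis fluorescence, fitted bidirectionally against DMSO baseline.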

Assay [16] can be described thus: ATG_SREBP_CIS: Attagene CIS-FACTORIAL HepG2 Assay for human Sterol Regulatory Element Binding (SREBP) (AID 2282962). Particulars: HepG2 Attagene cis-factorial SREBP reporter, mRNA; actives raise or lower the signal. In a few lines: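 Values derive from bidirectional curve fitting with DMSO as baseline. The underlying measurement is reporter mRNA from cis-element-regulated units in transiently transfected HepG2, quantified by RT-PCR and capillary electrophoresis after 24 h exposure.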

A short description of assay [17]: ATG_TA_CIS: Attagene CIS-FACTORIAL HepG2 Assay for human TA Basal Promoter (AID 2282964). Particulars: HepG2 Attagene CIS-factorial TA basal promoter reporter; actives raise or lower the signal. In a few lines:
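Background internal-marker endpoint from a 52-component HepG2 cis-reporter panel. Cells treated 24 h; reporter transcripts quantified via RT-PCR and CE fluorescence against DMSO baseline.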

The target of assay [18] is Signal transducer and activator of transcription 3 (Homo sapiens) (UniProt P40763). Description: ATG_STAT3_CIS: Attagene CIS-FACTORIAL HepG2 Assay for human Signal Transducer and Activator of Transcription 3 (STAT3) (AID 2282963). Particulars: HepG2, Attagene cis-factorial STAT3 reporter transcription; actives raise or lower the signal. In a few lines: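 Cis-factorial format: endogenous transcription factors in HepG2 drive transfected reporter units. After 24 h treatment, reporter RNA was reverse-transcribed, amplified, FAM-labelled and HpaI-digested before CE analysis; activity scored in both directions against DMSO.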
Chain of Signal transducer and activator of transcription 3 (Homo sapiens) (P40763 whole entry, looked up): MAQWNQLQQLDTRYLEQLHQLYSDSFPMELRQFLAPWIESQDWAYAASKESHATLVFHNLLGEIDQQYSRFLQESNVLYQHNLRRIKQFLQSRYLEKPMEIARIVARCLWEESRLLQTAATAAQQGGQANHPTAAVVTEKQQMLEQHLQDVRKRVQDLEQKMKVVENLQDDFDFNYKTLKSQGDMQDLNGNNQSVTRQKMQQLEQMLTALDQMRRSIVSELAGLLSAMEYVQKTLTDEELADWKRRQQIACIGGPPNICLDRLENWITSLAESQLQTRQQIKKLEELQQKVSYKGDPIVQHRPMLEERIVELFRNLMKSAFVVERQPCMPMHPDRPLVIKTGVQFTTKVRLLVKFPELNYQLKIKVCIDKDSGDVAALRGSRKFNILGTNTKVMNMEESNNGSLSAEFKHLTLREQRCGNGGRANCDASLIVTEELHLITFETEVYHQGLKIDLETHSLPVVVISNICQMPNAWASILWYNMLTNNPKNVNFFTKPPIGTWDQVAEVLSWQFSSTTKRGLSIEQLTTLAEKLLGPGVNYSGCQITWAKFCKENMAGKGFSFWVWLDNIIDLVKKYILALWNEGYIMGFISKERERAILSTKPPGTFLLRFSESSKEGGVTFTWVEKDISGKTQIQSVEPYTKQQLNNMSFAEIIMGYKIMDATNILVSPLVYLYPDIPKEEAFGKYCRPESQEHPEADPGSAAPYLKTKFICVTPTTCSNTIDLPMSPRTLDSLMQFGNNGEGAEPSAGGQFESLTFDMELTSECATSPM

Assay [19] deals with Bile acid receptor (Homo sapiens) (UniProt Q96RI1). Description: ATG_IR1_CIS: Attagene CIS-FACTORIAL HepG2 Assay for human Nuclear Receptor Subfamily 1 Group H Member 4 (NR1H4), IR1 submotif (AID 2282946). To be noted: IR1 reporter transcription, actives raise or lower the signal. The essentials:
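HepG2 cells transiently transfected with multiplexed cis-element reporter units read endogenous transcription factor activity. After 24 h compound exposure, reporter mRNA was quantified by RT-PCR, fluorescent labelling, HpaI digestion and capillary electrophoresis; bidirectional fitting versus DMSO baseline.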

Assay [20] can be described thus: ATG_PBREM_CIS: Attagene CIS-FACTORIAL HepG2 Assay for human Phenobarbital-responsive Enhancer Module (PBREM) (AID 2282955). To be noted: HepG2 PBREM cis-reporter, Attagene multiplexed transcription; actives raise or lower the signal. The essentials: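 HepG2 cells transiently transfected with multiple cis-regulated reporter transcription units; endogenous factor activity at the PBREM element measured as reporter mRNA 24 h after dosing, via RT-PCR and capillary electrophoresis of fluorescent fragments; bidirectional fitting versus DMSO.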

Chain of Hypoxia-inducible factor 1-alpha (Homo sapiens) (Q16665 whole entry, looked up): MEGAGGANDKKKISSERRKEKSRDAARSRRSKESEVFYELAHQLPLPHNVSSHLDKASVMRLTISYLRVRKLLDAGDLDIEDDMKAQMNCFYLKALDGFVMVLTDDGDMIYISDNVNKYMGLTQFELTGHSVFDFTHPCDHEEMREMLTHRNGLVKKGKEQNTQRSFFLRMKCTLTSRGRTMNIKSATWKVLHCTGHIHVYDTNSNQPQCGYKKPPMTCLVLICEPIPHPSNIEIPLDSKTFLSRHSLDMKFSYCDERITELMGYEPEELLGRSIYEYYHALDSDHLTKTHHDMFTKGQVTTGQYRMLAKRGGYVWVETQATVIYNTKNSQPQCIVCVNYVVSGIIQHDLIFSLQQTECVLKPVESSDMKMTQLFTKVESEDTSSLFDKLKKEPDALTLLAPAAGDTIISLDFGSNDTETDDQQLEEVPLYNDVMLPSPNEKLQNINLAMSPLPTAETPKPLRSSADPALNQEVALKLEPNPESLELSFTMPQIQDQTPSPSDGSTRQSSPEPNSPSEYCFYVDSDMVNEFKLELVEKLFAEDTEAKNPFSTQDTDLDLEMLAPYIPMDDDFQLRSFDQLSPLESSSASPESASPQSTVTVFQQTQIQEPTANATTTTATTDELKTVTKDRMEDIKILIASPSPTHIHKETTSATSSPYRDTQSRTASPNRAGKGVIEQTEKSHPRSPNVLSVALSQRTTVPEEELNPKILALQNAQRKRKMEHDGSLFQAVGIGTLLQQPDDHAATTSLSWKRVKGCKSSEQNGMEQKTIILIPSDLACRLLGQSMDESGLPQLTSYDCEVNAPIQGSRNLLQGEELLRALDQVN
Chain of Hepatocyte nuclear factor 6 (Homo sapiens) (Q9UBC0 whole entry, looked up, the tested form may be a part): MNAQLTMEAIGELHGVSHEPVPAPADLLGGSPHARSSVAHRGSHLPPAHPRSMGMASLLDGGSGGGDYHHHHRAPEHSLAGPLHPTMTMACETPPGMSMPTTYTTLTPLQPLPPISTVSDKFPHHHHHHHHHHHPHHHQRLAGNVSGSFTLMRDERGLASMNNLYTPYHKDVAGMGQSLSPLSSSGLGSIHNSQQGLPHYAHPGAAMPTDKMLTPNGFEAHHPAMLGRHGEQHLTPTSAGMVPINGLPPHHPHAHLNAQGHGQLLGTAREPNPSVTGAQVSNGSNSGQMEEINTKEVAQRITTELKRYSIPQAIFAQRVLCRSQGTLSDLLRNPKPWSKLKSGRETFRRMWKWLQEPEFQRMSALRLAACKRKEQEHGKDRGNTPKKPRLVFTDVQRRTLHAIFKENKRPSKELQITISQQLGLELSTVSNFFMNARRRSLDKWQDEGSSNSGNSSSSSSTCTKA
Chain of Paired box protein Pax-6 (Homo sapiens) (P26367 whole entry, looked up): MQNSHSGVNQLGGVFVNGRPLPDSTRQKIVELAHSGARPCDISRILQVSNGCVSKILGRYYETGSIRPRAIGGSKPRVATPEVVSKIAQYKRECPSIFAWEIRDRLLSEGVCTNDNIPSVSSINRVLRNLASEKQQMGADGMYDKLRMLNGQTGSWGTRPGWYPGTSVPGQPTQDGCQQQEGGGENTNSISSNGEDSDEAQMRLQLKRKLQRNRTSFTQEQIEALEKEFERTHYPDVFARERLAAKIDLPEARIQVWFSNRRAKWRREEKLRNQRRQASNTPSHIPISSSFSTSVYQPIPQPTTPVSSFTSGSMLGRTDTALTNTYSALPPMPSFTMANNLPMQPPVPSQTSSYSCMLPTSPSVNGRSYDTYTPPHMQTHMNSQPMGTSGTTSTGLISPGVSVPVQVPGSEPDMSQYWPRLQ
Chain of Transcription factor Sp1 (Homo sapiens) (P08047 whole entry, looked up): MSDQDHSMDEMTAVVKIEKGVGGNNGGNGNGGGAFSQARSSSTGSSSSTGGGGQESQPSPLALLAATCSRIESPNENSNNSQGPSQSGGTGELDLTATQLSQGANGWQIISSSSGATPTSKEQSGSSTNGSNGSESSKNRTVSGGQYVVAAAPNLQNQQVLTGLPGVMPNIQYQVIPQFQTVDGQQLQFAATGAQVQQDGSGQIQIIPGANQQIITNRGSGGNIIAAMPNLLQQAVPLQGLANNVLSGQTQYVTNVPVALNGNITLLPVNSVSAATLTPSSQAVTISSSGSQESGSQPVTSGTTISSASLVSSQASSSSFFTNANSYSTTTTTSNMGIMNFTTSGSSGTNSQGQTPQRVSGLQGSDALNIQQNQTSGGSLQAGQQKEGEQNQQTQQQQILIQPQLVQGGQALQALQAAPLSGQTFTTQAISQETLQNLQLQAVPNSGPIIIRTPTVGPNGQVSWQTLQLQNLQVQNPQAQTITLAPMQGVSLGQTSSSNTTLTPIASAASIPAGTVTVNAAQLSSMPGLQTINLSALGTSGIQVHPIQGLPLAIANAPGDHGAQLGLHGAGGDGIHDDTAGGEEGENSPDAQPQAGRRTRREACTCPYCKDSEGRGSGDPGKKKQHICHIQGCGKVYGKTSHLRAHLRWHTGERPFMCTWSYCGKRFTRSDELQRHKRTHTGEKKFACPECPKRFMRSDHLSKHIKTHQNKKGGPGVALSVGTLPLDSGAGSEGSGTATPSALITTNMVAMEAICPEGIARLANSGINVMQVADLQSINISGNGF
Chain of Bile acid receptor (Homo sapiens) (Q96RI1 whole entry, looked up): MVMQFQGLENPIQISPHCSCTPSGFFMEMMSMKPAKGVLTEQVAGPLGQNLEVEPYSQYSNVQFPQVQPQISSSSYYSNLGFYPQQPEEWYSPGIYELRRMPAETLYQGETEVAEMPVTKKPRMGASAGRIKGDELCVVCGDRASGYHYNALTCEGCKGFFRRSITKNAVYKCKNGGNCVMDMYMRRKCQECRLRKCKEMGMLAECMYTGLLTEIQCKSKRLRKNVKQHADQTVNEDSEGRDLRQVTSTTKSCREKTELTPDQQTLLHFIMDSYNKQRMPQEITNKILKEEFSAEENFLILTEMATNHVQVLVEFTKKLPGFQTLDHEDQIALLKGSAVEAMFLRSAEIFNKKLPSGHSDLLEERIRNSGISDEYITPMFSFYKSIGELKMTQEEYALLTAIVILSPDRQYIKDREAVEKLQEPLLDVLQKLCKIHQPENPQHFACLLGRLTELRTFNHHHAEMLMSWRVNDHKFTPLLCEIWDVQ

As to `OCCCO`, the compound was called inactive in [1], in assay [2], in assay [3], in [4], in assay [5] and in assay [6]. The compound was called inactive in assay [7], in assay [8], in assay [9], in [10], in assay [11] and in assay [12]. Also, the outcome in [13], in assay [14], in assay [15], in [16] and in assay [17] was inactive.
With `N=C1N=C(N)c2ccccc21`, the outcome in [1], in assay [2], in [4], in assay [5], in assay [6] and in assay [7] was inactive. Besides, the result in [8], in assay [10], in [11], in assay [13], in [14] and in assay [15] was inactive. The call in [16], in [18] and in [17] was inactive. Besides, the values for the AC50 in [3] and in assay [9] were 74.1 µM (active) and 74.5 µM (active), respectively.
`CC12CCC(C1)C(C)(C)C2O` (stereo not given): the outcome in assay [1], in [19], in assay [3], in assay [4], in assay [5] and in assay [8] was inactive. Moreover, the compound was called inactive in [9], in [20], in assay [10], in assay [11], in [13] and in assay [14]. Further, the compound was classed as inactive in assay [15], in [18] and in assay [17].
For the compound `[Na+]`, the compound was called inactive in assay [1], in [2], in assay [3], in assay [4], in assay [5] and in assay [6]. Further, the result in assay [7], in assay [8], in assay [9], in [20], in assay [10] and in [11] was inactive. For the same compound, the result in [14], in assay [16], in assay [18] and in assay [17] was inactive.
Consider `CCCO[Si](OCCC)(OCCC)OCCC`, for which the call in [1], in assay [2], in [3], in assay [4], in [5] and in [6] was inactive. In addition, the outcome in assay [7], in [8], in assay [9], in [10], in assay [11] and in assay [13] was inactive. The compound was called inactive in [14], in assay [15], in assay [16], in assay [18] and in assay [17].
Turning to `CCC(C)(C)C1CCC(OC)CC1` (stereo not given), the call in assay [1], in assay [19], in assay [3], in assay [4], in assay [5] and in assay [7] was inactive. For the same compound, the outcome in [8], in assay [9], in [20], in assay [10], in assay [12] and in [13] was inactive. In addition, the outcome in assay [14], in assay [15], in [18] and in assay [17] was inactive. In [11], the AC50 is 3.33 µM (active).
`c1ccc2scnc2c1`: the result in assay [1], in assay [2], in assay [3], in assay [4], in [5] and in assay [6] was inactive. Moreover, the compound was called inactive in assay [7], in assay [8], in [9], in [10], in [12] and in assay [13]. For the same compound, the call in assay [14], in assay [15], in assay [18] and in [17] was inactive. The AC50 in [11] was 55.6 µM (active).
In the case of `CCCCCCCCCCOC(=O)c1ccccc1C(=O)OCCCCCCCC`, the outcome in [1], in [2], in [3], in [4], in [5] and in assay [6] was inactive. Further, the compound was called inactive in [7], in [8], in assay [9], in [20], in [10] and in assay [12]. Besides, the result in [13], in [14], in assay [15], in assay [16], in assay [18] and in assay [17] was inactive. Moreover, the AC50 in assay [11] is 3.87 µM (active).

Values taken from PubChem BioAssay (EPA / NIEHS).
